# Experimental data as given in PubChem BioAssay (NCATS).
# “And” between values parts separate entries of the source, which are not always exact repeats. Equal values may be shown once. Inconclusive results are not listed. A structure can be active in one record and inactive in another. A number with no mark means an inactive call. The source made the active and inactive calls. Unless noted, calls come from the whole dose curve; as a rule, active = well fitted curve in the direction sought with a large enough effect; inconclusive = small, poorly fitted or top-dose-only effect, or another doubt; inactive = no such curve, though single readings can be large; an effect the other way counts as inactive or inconclusive.
# Tests used:
# [1] = biological target: Cellular tumor antigen p53 (Homo sapiens) (UniProt P04637); test: Primary qHTS for small molecule compounds that upregulate eGFP-tagged delta133p53alpha (in N-terminal) cells. (AID 2060322); settings: NCI-H358 eGFP-delta133p53alpha fluorescence, 24 h; activation: active compounds read high; note: nearly all actives have a fitted effect of over 75% in size; note: potency is the fitted concentration of half-maximal effect;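 for activation: series mostly up to about 56 µM; 0% = DMSO vehicle and 100% = reference activator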
# Cellular tumor antigen p53 (Homo sapiens), sequence (P04637 whole entry, looked up): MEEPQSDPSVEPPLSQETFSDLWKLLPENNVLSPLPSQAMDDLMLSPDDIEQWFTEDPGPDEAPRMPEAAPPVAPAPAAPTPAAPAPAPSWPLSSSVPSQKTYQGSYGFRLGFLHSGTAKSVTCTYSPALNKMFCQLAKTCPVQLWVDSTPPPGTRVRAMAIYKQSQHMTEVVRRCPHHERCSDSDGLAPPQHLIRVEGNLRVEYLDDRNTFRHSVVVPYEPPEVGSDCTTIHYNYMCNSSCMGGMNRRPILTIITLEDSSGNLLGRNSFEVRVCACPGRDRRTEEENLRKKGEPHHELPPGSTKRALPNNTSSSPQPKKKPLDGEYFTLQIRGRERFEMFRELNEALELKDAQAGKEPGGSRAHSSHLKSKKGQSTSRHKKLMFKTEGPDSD
# Method in brief: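 NCI-H358 cells pre-induced 24 h with 10 ng/ml doxycycline to express N-terminal eGFP-delta133p53alpha, then dosed 24 h at 37C without doxycycline; fixed, Hoechst-stained, GFP intensity by laser scanning cytometry, normalized to DMSO (0%) and 57.5 uM 5-azacytidine (100%).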
# [2] = biological target: Aldehyde dehydrogenase, mitochondrial (Homo sapiens) (UniProt P05091); test: qHTS for Inhibitors of the Aldehyde Dehydrogenase Family (ALDH2) Validation screens (AID 2061302; active = well fitted inhibition curve with a large enough effect; title and protocol of this record describe different tests; note: potency is the fitted concentration of half-maximal effect)
# [3] = biological target: Aldehyde dehydrogenase, mitochondrial (Homo sapiens) (UniProt P05091); test: qHTS for Inhibitors of the Aldehyde Dehydrogenase Family (ALDH2) Primary screen (AID 2061308);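 note: plate controls were vehicle for no effect and reference inhibitor for full effect; nearly all actives have a fitted effect of over 55% in size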
# [4] = biological target: Retinaldehyde dehydrogenase 3 (Homo sapiens) (UniProt P47895); test: qHTS for Inhibitors of the Aldehyde Dehydrogenase Family (ALDH1A3) Validation screen (AID 2061312); note: % is set by controls: 0 for no effect and ±100 for the full control effect; nearly all actives have a fitted effect of over 45% in size
# [5] = biological target: Retinaldehyde dehydrogenase 3 (Homo sapiens) (UniProt P47895); test: qHTS for Inhibitors of the Aldehyde Dehydrogenase Family (ALDH1A3) Primary screen (AID 2061315);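 note: plate controls were DMSO vehicle for no effect and reference inhibitor for full effect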
# [6] = BET inhibitor-based combinations targeting novel dependencies in MECOM-rearranged (r) AML: AML-191 cell line (AID 2202236;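 note: plate controls were vehicle wells for no effect and wells without cells for full effect; nearly all actives have a fitted effect of over 35% in size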)
# Method in brief: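 A 48 hr incubation preceded viability reading by CellTiter-Glo, with 15 min room-temperature development. Dose series had 11 points; normalization used DMSO and empty wells; AUC was computed and mean-centered per line as Z-AUC.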
smiles,measurement,setting,value
COc1ccc(CN2CCNCC2)c(OC)c1OC,activation,[1],-13%
CC(O)CN1CCN(CC(=O)[O-])CCN(CC(=O)[O-])CCN(CC(=O)[O-])CC1.[Gd+3] (stereo unspecified),activation,[1],-12.6%
CCCC(C)(COC(N)=O)COC(=O)NC(C)C (stereo unspecified),activation,[1],-6.69% and 15.9%
CC(CC(C#N)(c1ccccc1)c1ccccc1)N(C)C (stereo unspecified),activation,[1],24.3%
Oc1cc(Cl)ccc1Oc1ccc(Cl)cc1Cl,Potency,[1],51.4 µM (active)
CNCC(=O)c1ccc(O)c(O)c1,activation,[1],8.47%
CC(=O)O[C@@]12CO[C@H]1C[C@H](O)[C@@]1(C)C(=O)[C@H](O)C3=C(C)[C@@H](O)C[C@@](O)([C@@H](OC(=O)c4ccccc4)[C@@H]21)C3(C)C,Potency,[1],30.6 µM (active)
O=C(CCCCl)c1ccc(F)cc1,activation,[1],-10.9%
C1CCC(NC2CCCCC2)CC1,activation,[1],7.53%
O=[N+]([O-])c1cc([As](=O)(O)O)ccc1O,activation,[1],9.21%
COC[C@H]1OC(=O)c2coc3c2[C@@]1(C)C1=C(C3=O)[C@@H]2CC[C@H](O)[C@@]2(C)C[C@@H]1OC(C)=O,activation,[1],13.2%
O=C(O)c1ccc2[nH]cc(CCCCN3CC=C(c4ccccc4)CC3)c2c1,activation,[1],-5.08%
CCOC(=O)C1(c2ccccc2)CCN(CCC(C#N)(c2ccccc2)c2ccccc2)CC1,activation,[1],-1.69%
N#Cc1nn(-c2c(Cl)cc(C(F)(F)F)cc2Cl)c(N)c1S(=O)C(F)(F)F (stereo unspecified),activation,[1],-2.51%
COc1cc(C[C@@H](C)N)c(OC)cc1Br,activation,[1],-17.5%
COc1cc(CC(C)N)c(OC)cc1Br (stereo unspecified),activation,[1],43.5%
C[C@H]([C@H](O)CCC(C)(C)O)[C@H]1CC[C@@]2(O)C3=CC(=O)[C@@H]4C[C@@H](O)[C@@H](O)C[C@]4(C)[C@@H]3CC[C@]12C,activation,[1],-1.72%
C[N+]1(CCF)[C@@H]2CC[C@H]1CC(OC(=O)C(O)(c1ccccc1)c1ccccc1)C2 (stereo partly specified),activation,[1],5.08%
CCOC(=O)CC(SP(=S)(OC)OC)C(=O)OCC (stereo unspecified),activation,[1],-9.21% and 9.21%
C[C@]12CC[C@H]3[C@@H](CC=C4C[C@@H](O)CC[C@@]43C)[C@@H]1CC[C@@H]2O,activation,[1],-16.7%
C[C@]12CC[C@H]3[C@@H](CC[C@@]45O[C@H]4C(O)=C(C#N)C[C@]35C)[C@H]1CC[C@H]2O,Potency,[1],21.7 µM (active)
COc1ccc(Cc2nccc3cc(OC)c(OC)cc23)cc1OC,activation,[1],-17.6% and 20.4% and -35.4%
CC1=C2C[C@@H]3[C@@H](CC=C4C[C@@H](O)CC[C@@]43C)[C@@H]2CC[C@]12O[C@H]1C[C@H](C)CN[C@H]1[C@H]2C,activation,[1],14%
O=c1[nH]c2cc(Cl)ccc2n1C1CCNCC1,activation,[1],9.6%
O=C(O)c1ccc(=O)[nH]c1,activation,[1],11.9%
CCO/N=C(\CC)C1=C(O)CC(c2c(C)cc(C)cc2C)CC1=O (stereo unspecified),activation,[1],16.7%
c1cc2c(cc1[C@H]1OC[C@H]3[C@H]1CO[C@H]3c1ccc3c(c1)OCO3)OCO2,activation,[1],13.9%
CC(C)(O)C(Cl)(Cl)Cl,activation,[1],-9.6%
CN1CCC(N(Cc2ccccc2)c2ccccc2)CC1,activation,[1],10.7%
C=CCOC(Cn1ccnc1)c1ccc(Cl)cc1Cl (stereo unspecified),activation,[1],6.69%
CCC(C)C(C)(COC(N)=O)COC(N)=O (stereo unspecified),activation,[1],8.37%
CC(=O)Nc1cc([As](=O)(O)O)ccc1O,activation,[1],-10.9%
CC(=O)C1CCOC1=O (stereo unspecified),activation,[1],-9.21%
Fc1cc(Br)ccc1CBr,activation,[1],-29.9%
CCCCCCCCCC(=O)O[C@H]1CC[C@H]2[C@@H]3CCC4=CC(=O)CC[C@@H]4[C@H]3CC[C@]12C,activation,[1],2.82%
CC1=NN=C(c2ccc(N)cc2)c2cc3c(cc2C1)OCO3,Potency,[1],9.68 µM (active)
same,activation,[1],6.58%
same,Potency,[2],8.91 µM (active)
O=c1[nH]c2ccccc2n1C1CCN(CCCC(c2ccc(F)cc2)c2ccc(F)cc2)CC1,Potency,[1],26.9 µM (active)
same,activation,[1],-35.4%
same,Potency,[2],inactive
same,Potency,[3],inactive
same,Potency,[4],inactive
same,Potency,[5],inactive
CN(C)[C@@H]1C(=O)C(C(N)=O)=C(O)[C@@]2(O)C(=O)C3=C(O)c4c(O)cccc4[C@@](C)(O)[C@H]3C[C@@H]12,Potency,[1],21.9 µM (active)
same,activation,[1],-14.3%
same,Potency,[6],inactive
O=C1OC(CCN2CCCCC2)OC1(c1ccccc1)c1ccccc1 (stereo unspecified),activation,[1],-20.9%
c1ccc(CN2CCNCC2)cc1,activation,[1],15.3%
CC(C)Oc1cccc(NC(=O)c2ccccc2C(F)(F)F)c1,activation,[1],-17.6%
NC1=NC(=O)C(c2ccccc2)O1 (stereo unspecified),activation,[1],0.565%
